# Data as given in PubChem BioAssay (Tox21).
# Inconclusive results are not listed. A call without a number means that no potency is given here. Activity calls are given as the source filed them. The call rests on the fitted dose curve; in most records, active means well fitted cell-killing curve with a large enough effect in the repeat runs; inconclusive means weak or mixed curves; inactive means flat fitted curve, though single readings scatter.
# Experiment: qHTS RealTime-Glo MT Cell Viability Assay in HepG2 cells - 16 hour (AID 1224885); further: nearly all actives have a fitted effect of over 50% in size
# Conditions: RealTime-Glo luminescence; series mostly up to 76.8 µM
# Description: U.S. Tox21 Program National Center for Advancing Translational Sciences [NCATS] NIH Chemical Genomics Center [NCGC] U.S. Environmental Protection Agency [EPA] National Institutes of Environmental Health Sciences [NIEHS] National Toxicology Program [NTP] U.S. Food and Drug Administration [FDA] Tox21 Assay Overview: Measure of cell viability is critical in the cell-base assay. Analysis of cell viability is necessary for the characterization of cell responses to cytotoxic drugs and environmental stress. A RealTime-Glo MT Cell Viability Assay to monitor cell viability in real time of continues cell culture during 40 hours of compound treatment was used to screen Tox21 10K library compounds in HepG2 cells. The RealTime-Glo MT Cell Viability Assay is a nonlytic, homogeneous, bioluminescent method to measure cell viability in real time using a simple, plate-based method. The assay involves adding NanoLuc luciferase and a cell-permeant prosubstrate to cells in culture. Viable cells reduce the proprietary prosubstrate to generate a substrate for NanoLuc luciferase. This substrate diffuses from cells into the surrounding culture medium, where it is rapidly used by the NanoLuc Enzyme to produce a luminescent signal. The signal correlates with the number of viable cells, making the assay well suited for cytotoxicity studies.
# Tox21 Assay Protocol Summary: The mixture of HepG2 cell suspension and reagents were dispensed at 600cells/6 ul/well in 1536-well tissue culture treated black solid bottom plates using a Multidrop dispenser. After the assay plates were incubated at a 37 C/5% CO2 incubator for 5 hours, 23 nL of compounds dissolved in DMSO, positive and negative controls was transferred to the assay plate by a pintool work station. The plates were incubated at 37 C for 40 hours. The luminescence intensity were measured at 0h, 8h, 16h, 24h, 32h and 40h time points using ViewLux plate reader during compound treatment.
row,Compound,Potency
1,CCCCCCCCOc1ccc(C(=O)c2ccccc2)c(O)c1,inactive
2,CC(=O)OC/C=C(C)/C=C/C=C(C)/C=C/C1=C(C)CCCC1(C)C,inactive
3,NC(=O)c1ccc([N+](=O)[O-])cc1Cl,inactive
4,COc1ccc(O)cc1,inactive
5,CC(C)Cc1ccc(C(C)C(=O)O)cc1 (stereo not given),inactive
6,NC(=O)N/N=C/c1ccc([N+](=O)[O-])o1,inactive
7,COC(=O)c1ccc(C=O)cc1,inactive
8,CCCCOC(=O)CCCCCCCCC(=O)OCCCC,inactive
9,Cc1cccc2ccccc12,inactive
10,N[C@@H](Cc1c[nH]c2ccc(O)cc12)C(=O)O,inactive
11,COc1cc2c(c(OC)c1OC)-c1ccc(OC)c(=O)cc1[C@@H](NC(C)=O)CC2,inactive
12,c1ccc2[nH]c(-c3cscn3)nc2c1,inactive
13,COc1cc(C=O)ccc1O,inactive
14,CC(C)CC(C)CC(O)CC(C)C (stereo not given),inactive
15,Cc1c(N(C)C)c(=O)n(-c2ccccc2)n1C,inactive
16,O=[N+]([O-])c1ccc(O)cc1,inactive
17,CCCCCCCCCCCCCC(=O)OC(C)C,inactive
18,Cc1cccc(Nc2cc(Cl)nc(SCC(=O)O)n2)c1C,inactive
19,CC(O)COc1ccccc1 (stereo not given),inactive
20,CCOCCO,inactive

row,Compound,Potency
1,O=c1c(-c2ccc(O)cc2)coc2cc(O)cc(O)c12,inactive
2,CC(=O)c1ccc(S(=O)(=O)NC(=O)NC2CCCCC2)cc1,inactive
3,N[C@@H](Cc1c[nH]c2ccccc12)C(=O)O,inactive
4,NC(=O)N1c2ccccc2C=Cc2ccccc21,inactive
5,O=C1OC(c2ccc(O)cc2)(c2ccc(O)cc2)c2ccccc21,inactive
6,CCCCC/C(C=O)=C\c1ccccc1,inactive
7,NC(=O)NO,inactive
8,C=CC(=O)NC(C)(C)CS(=O)(=O)O,inactive
9,NC(=O)OCC(COC(N)=O)c1ccccc1,inactive
10,Cc1cnc(NC(=O)C2=C(O)c3ccccc3S(=O)(=O)N2C)s1,inactive
11,O=C1CCCCCN1,inactive
12,CCc1cc(C(N)=S)ccn1,inactive
13,CCN(CC)CCOC(=O)c1ccc(N)cc1,inactive
14,Nc1cccc(N)c1,inactive
15,CC(=O)/C=C/C1=C(C)CCCC1(C)C,inactive
16,C=CCOC(=O)CC(C)C,inactive
17,C[C@]12CC[C@@H]3c4ccc(O)cc4CC[C@H]3[C@@H]1CCC2=O,inactive
18,Cc1cccc(C)c1O,inactive
19,C#C[C@]1(O)CC[C@H]2[C@@H]3CCc4cc(O)ccc4[C@H]3CC[C@@]21C,inactive
20,Cc1ccc(O)c(-n2nc3ccccc3n2)c1,inactive
